Hits are enriched below; roughly 18% of the tested compounds scored in any of these assays.
DT40 TDP1 CPT: growth inhibition of DT40 Tdp1-/-;hTDP1 cells with camptothecin (screen for TDP1 inhibitors). Potency, µM (titrated, usually from 46.2 µM), usual class: inhibitors. 420,000 tested, 12% active. chicken DT40 Tdp1-/-;hTDP1 cells + 20 nM CPT, ATP luminescence, 48 h; further: nearly all actives have a fitted effect of over 55% in size
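Chicken DT40 Tdp1-/- cells stably complemented with human TDP1 were seeded at 400 cells/well in medium containing 20 nM camptothecin, exposed to pin-transferred compounds, and grown at 37 °C for at least 48 hr. Viability was read as ATP luminescence.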
TDP1 cell noCPT: qHTS for Inhibitors of human tyrosyl-DNA phosphodiesterase 1 (TDP1): qHTS in cells in absence of CPT; 420,000 tested, 15% active; AID 686978, 2013; DT40 Tdp1-/- hTDP1 cells, no CPT, ATP luminescence, 48 h; Potency, µM (series often up to 46.2 µM), actives largely listed as inhibitors; further: nearly all actives have a fitted effect of over 55% in size
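Readout: luminescence from CellTiter-Glo after 30 min in the dark at RT. Cells: DT40 Tdp1-/- with stable hTDP1, 400/well. Exposure: compounds alone, ≥48 hr, 37 °C.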
TDP1 block: inhibitors of human tyrosyl-DNA phosphodiesterase TDP1 | Q9NUW8 | recombinant TDP1, AlphaScreen DNA substrate cleavage | Potency, µM (series often up to 130 µM), most hits filed as inhibitors | 350,000 tested, 0.28% active | AID 485290; further: nearly all actives have a fitted effect of over 40% in size
Target sequence (Q9NUW8 whole entry, looked up): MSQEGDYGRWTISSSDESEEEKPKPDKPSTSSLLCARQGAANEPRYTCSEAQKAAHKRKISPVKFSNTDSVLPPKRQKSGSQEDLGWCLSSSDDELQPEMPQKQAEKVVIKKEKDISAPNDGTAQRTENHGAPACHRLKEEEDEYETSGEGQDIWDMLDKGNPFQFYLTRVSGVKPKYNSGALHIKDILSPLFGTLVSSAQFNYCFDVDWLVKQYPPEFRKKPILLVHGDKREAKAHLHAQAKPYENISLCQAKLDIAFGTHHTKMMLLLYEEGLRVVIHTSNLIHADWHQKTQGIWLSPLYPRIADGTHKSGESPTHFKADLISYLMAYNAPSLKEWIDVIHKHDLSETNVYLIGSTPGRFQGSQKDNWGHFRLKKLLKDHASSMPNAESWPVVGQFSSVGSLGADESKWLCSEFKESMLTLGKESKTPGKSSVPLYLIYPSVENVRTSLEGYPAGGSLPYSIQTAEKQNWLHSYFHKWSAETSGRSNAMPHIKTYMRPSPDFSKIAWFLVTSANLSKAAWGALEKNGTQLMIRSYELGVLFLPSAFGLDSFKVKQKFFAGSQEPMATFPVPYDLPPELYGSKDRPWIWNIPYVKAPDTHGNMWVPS
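Tdp1 1 nM final; 15 min RT w/ cpd; substrate 15 nM, 5 min; beads 10 ug/ml, 10 min; AlphaScreen read. Neg ctrl: no enzyme.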
TGFb inhibitor: inhibitors of TGF-b signaling | HepG2 CAGA-GFP TGF-b/SMAD3 reporter, GFP fluorescence, 18 h; TGF-beta stimulated, 500 pg/mL final | Potency, µM (highest dose often 46.1 µM), usual class: inhibitors | 410,000 tested, 1.2% active; further: nearly all actives have a fitted effect of over 65% in size
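Cell-based qHTS in HEPG2 carrying a CAGA-GFP Smad reporter; compounds added before 500 pg/mL final TGF-beta, 18 h incubation at 37 degrees C, GFP fluorescence quantified per cell by imaging cytometry.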
HepG2 tox: HepG2 cytotoxicity, counter-screen for TGF-b inhibitors; HepG2 CAGA-GFP viability, ATP luminescence, 18 h; Potency, µM (top dose mostly 46.1 µM), most hits filed as cytotoxic; 410,000 tested, 0.76% active; AID 588856
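CellTiter-Glo luminescence gave cytotoxicity after 18 hours at 37 degrees C. The cells were HepG2 CAGA-GFP in 1% FBS DMEM, stimulated with 500 pg/mL TGF-beta after compound addition. %Activity was normalised to no-cell wells (complete cell-killing) and DMSO (no toxicity), and curves were fitted and classified.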
IL-1B inflam inh: inflammasome signaling inhibition, IL-1 beta readout | THP-1 LPS/ATP IL-1B secretion, AlphaLISA, 16 h; active compounds read low | activity change, % at 57.5 µM | 360,000 tested, 4.7% active; in the data active means activity change below about -50%; inconclusive means mostly about -30% to -49%
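Secreted IL-1B measured by AlphaLISA bead assay after 16 h compound exposure of THP-1 cells; compounds (final up to 57.5 uM) added 1 h before LPS (250 ng/mL) and ATP (1.25 mM) stimulation; lower signal means less secretion.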
Numbers stand for hits; . = inactive; ? = inconclusive; / = no result given; ! = not active in a repeat; [ ] = dose if it differs, or a comment. Unless noted, the call rests on the fitted dose curve; in most records, active means well fitted curve in the direction sought with a large enough effect; inconclusive means small, poorly fitted or top-dose-only effect, or another doubt; inactive means no such curve, though single readings can be large; an effect the other way counts as inactive or inconclusive.

SMILES	DT40 TDP1 CPT	TDP1 cell noCPT	TDP1 block	TGFb inhibitor	HepG2 tox	IL-1B inflam inh
CCc1ccc(CNC(=O)c2c(C)oc3ncnc(N4CCOCC4)c23)cc1	13µM	?	.	.	.	/
COc1ccccc1NC(=O)C1=C(C)Nc2nc(SCc3cccc(F)c3)nn2C1c1ccc(C(=O)O)cc1 (stereo not given)	.	.	/	.	.	/
Cc1cc(C(=O)OC(C)C(=O)Nc2cccc(Cl)c2)on1 (stereo not given)	.	.	.	.	.	.
Cc1cccc(/C=N/NC(=O)c2cc(-c3cccnc3)nc3c2c(C)nn3-c2ccccc2)c1	?	23µM	.	.	.	.
COC(=O)Cn1cnc2c(nnn2-c2cccc(OC)c2)c1=O	.	.	/	.	.	.
Cc1cc(C)cc(-n2c3nc4ccccc4nc3c3c(=O)n(Cc4ccco4)cnc32)c1	23µM	12µM	.	.	.	.
O=C(NCc1ccccc1)C1=C[C@H](c2coc3ccccc3c2=O)C[C@H](OCc2ccc(CO)cc2)O1	?	?	.	?	.	?
O=C1CSCc2nc3ccccc3n21	.	.	/	.	.	.
CCN(CC)CC(=O)N1c2ccccc2Sc2ccc(Cl)cc21	.	.	.	.	.	.
CCN1CCN(C2=C(NS(=O)(=O)c3ccccc3)C(=O)c3ccccc3C2=O)CC1	21µM	16µM	.	11µM	.	.
COc1ccc(C(c2sc3ncnn3c2O)N2CCN(c3ccccc3F)CC2)cc1OC (stereo not given)	11.6µM	20.6µM	.	.	.	.
C=CCSc1ncnc2c1oc1nc3c(cc12)COC(C)(C)C3	.	18.4µM	.	.	.	.
N=c1c2c3c(sc2ncn1Nc1ccccc1)CCC3	?	?	/	.	.	?
Cc1ccccc1-c1cc(C(=O)N/N=C/c2cccnc2)c2ccccc2n1	?	?	.	.	.	.
COCOCCn1cc(CN2CCS(=O)(=O)N(Cc3ccc(-c4ccc(OC)nc4)cc3)C(C(C)C)C2=O)nn1 (stereo not given)	13µM	8.2µM	/	.	.	.
COCC(C)n1c(C)cc(C(=O)CSc2nnc(Nc3ccccc3F)s2)c1C (stereo not given)	23.1µM	?	.	?	.	.
CC1C(=O)N(Cc2cn(CCC3OCCCO3)nn2)CCS(=O)(=O)N1Cc1ccc(-c2cccc(N(C)C)c2)cc1 (stereo not given)	?	?	/	.	.	.
CCOc1ccc(CN2CCc3nc(Nc4ccc(OC)cc4OC)ncc3C2)cc1	20.6µM	?	.	?	.	/
COc1cc2ccccc2cc1C(=O)Nc1cc(C)ccn1	?	?	.	.	.	-57
Cc1ccc(CSc2nc(-c3ccc(C(C)(C)C)cc3)nc3cc(=O)[nH]n23)cc1	?	?	.	?	.	/
CN1CCCCC1CCN1c2ccccc2Sc2ccc(S(C)=O)cc21 (stereo not given)	?	?	.	.	.	-52
Cc1cccc(C2c3[nH]c4ccccc4c3CCN2C(=O)c2ccc(=O)[nH]c2)n1 (stereo not given)	.	.	.	.	.	.
O=C(N/N=C/c1cccc2nccnc12)c1ccccc1O	5.8µM	3.3µM	.	.	.	.
Cc1ccc(S(=O)(=O)N2CCOCC2)cc1NC(=O)COc1cccc(-n2cnnn2)c1	.	.	.	.	.	.
Cn1c(=O)n(Cc2ccc(Br)cc2)c2ccccc21	?	?	.	.	.	-108.2
SMILES	DT40 TDP1 CPT	TDP1 cell noCPT	TDP1 block	TGFb inhibitor	HepG2 tox	IL-1B inflam inh
COc1cc(C(=O)Nc2cccc3c2CCCC3)cc(OC)c1OC	?	?	/	.	.	.
CC(C)CCNC(=O)c1cc(Sc2ccc(F)cc2F)nc2ccccc12	?	?	.	.	.	/
CCc1ccc(NC(=O)CCc2c(C)n(C)c3cc(-c4ccccc4C)nn3c2=O)cc1	.	.	.	.	.	/
COc1ccc(CN(C(=O)Nc2cc(C)ccc2C)C2CCN(C(C)=O)CC2)cc1	.	?	.	.	.	/
O=C(CCC(=O)Nc1cc(C(F)(F)F)ccc1Cl)N/N=C\c1cc([N+](=O)[O-])ccc1O	10µM	8.2µM	/	.	.	.
O=C(Nc1ccc2nc(SCC(=O)N3CCc4ccccc43)sc2c1)c1cccc(Cl)c1	?	?	.	.	.	/
CCN(C(=O)CCc1nc(-c2ccc(C)cc2)no1)c1cc(C)ccc1C	18µM	23µM	.	?	.	/
Cc1nnc(SCC(=O)N(C)c2ccccc2)n1Cc1ccccc1	.	.	.	.	.	.
O=C(NCc1ccco1)c1cccc(Nc2nc3ccc(Br)cc3[nH]2)c1	?	?	.	?	.	.
OC(c1ccc(F)cc1)c1nc(-c2cncnc2)cs1 (stereo not given)	?	.	/	.	3.55µM	-86.0
CCOc1ccccc1CNC(=O)CCn1ccc2cc(S(=O)(=O)N3CCCCC3)ccc21	16µM	29µM	.	?	.	.
CC1(C)CC(NC(=O)c2ccccc2NS(=O)(=O)c2ccc(Br)cc2)CC(C)(C)N1	.	.	/	.	.	.
CCCOc1ccc2c(C)c(CC(=O)OC)c(=O)oc2c1	?	10µM	.	.	.	.
CC(=O)c1c(C)oc2c1cc(NS(=O)(=O)c1ccc(Cl)c(C)c1)c1ccccc12	?	?	/	.	.	/
Cc1cccc(OCC(=O)NCCCNC(=O)c2ccco2)c1	.	.	.	.	.	.
O=S(=O)(Nc1ccc(Br)cn1)c1ccc2ccccc2c1	.	.	.	.	.	?
O=C(Nc1ccc2nc(SCC(=O)N3CCc4ccccc43)sc2c1)c1cccc(F)c1	3.7µM	4.1µM	.	.	.	/
CNC(=O)c1ccsc1NC(=O)CS(=O)(=O)c1ccccc1	.	.	.	.	.	.
COc1ccc(N2CCN(S(=O)(=O)c3ccc4c(c3)CC(C)N4C(C)=O)CC2)cc1 (stereo not given)	6.5µM	?	.	.	.	/
O=c1cc(-c2ccccc2Cl)oc2c(NS(=O)(=O)c3ccccc3C(F)(F)F)ccc(O)c12	.	.	/	.	.	.
c1ccc(Nc2nnc(-c3cccnc3)s2)cc1	.	?	/	.	.	.
Cc1ccc(-n2nc3c(N4CCC(C(=O)N5CCCCCC5)CC4)nnc(C)c3c2C)cc1	7.31µM	5.8µM	.	?	.	.

Compound activity (PubChem BioAssay)
